Experimental findings from PubChem BioAssay (NCATS) are described below.

A short description of test [1]: P-glycoprotein substrates identified in KB-3-1 adenocarcinoma cell line, qHTS therapeutic library screen (AID 1346986). Further: nearly all actives have a fitted effect of over 60% in size.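 Further: potency means the concentration at half of the fitted maximal effect; potency is for cytotoxicity meaning loss of cell viability.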 In outline: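 Resistance attributable to P-gp was assessed by comparing AC50 in KB-8-5-11 with parental KB-3-1 and by tariquidar reversal. Cells were exposed 72 h and viability read by CellTiter-Glo.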
On the technique in general: qHTS replaces the single test concentration by a dilution series.

Test [2] in a line: Primary qHTS for inhibitors of nuclear receptor binding SET domain protein 2 (NSD2) in an isogenic RCH-ACV NSD2 p.E1099K mutant (9B) (AID 1645876). Further: nearly all actives have a fitted effect of over 70% in size. Further: potency means the concentration at half of the fitted maximal effect.
Test [3] can be described thus: Primary qHTS for inhibitors of nuclear receptor binding SET domain protein 2 (NSD2) in an RCH-ACV wild type WT cells (2C) (AID 1645877). Further: nearly all actives have a fitted effect of over 70% in size. Further: potency means the concentration at half of the fitted maximal effect.
A short description of test [4]: P-glycoprotein substrates identified in KB-8-5-11 adenocarcinoma cell line, qHTS therapeutic library screen (AID 1346987). Further: on the % scale 0 is the no-effect control and ±100 the full control effect; nearly all actives have a fitted effect of over 65% in size. Summed up: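 KB-8-5-11, a colchicine-selected P-gp-overexpressing KB-3-1 subline, was grown without colchicine for the assay. Cells were seeded at 500 cells/well, dosed in concentration-response and incubated 72 h at 37 degree C, 5% CO2. Viability was read by CellTiter-Glo luminescence.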

Test [5] concerns the target Glutathione peroxidase 1 (Homo sapiens) (UniProt P07203). The test is described as follows: Primary qHTS Assay for Inhibitors of Recombinant Selenoprotein Glutathione Peroxidase 1 (GPX1) (AID 1845191). Further: nearly all actives have a fitted effect of over 65% in size. In outline:
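Recombinant GPX1 (10 nM final) was preincubated with compound for 30 min at room temperature, then reacted with 1 mM GSH, 0.5 mM CHP, 0.5 mM NADPH and 100 nM glutathione reductase; NADPH fluorescence (340/450 nm) was read at 0 and 15 min.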

The target of test [6] is Calcium and integrin-binding protein 1 (Homo sapiens) (UniProt Q99828). The test is described as follows: Primary qHTS for Identification of Calcium Integrin Binding Protein 1 (CIB1) Competitor (AID 1508620).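 Further: GST tagged CIB1 binding a fluorescein labelled alphaIIb integrin peptide tracer; top concentration of the series differs between compounds; on the % scale 0 is the no-effect control and ±100 the full control effect.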 In outline: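 Fluorescence polarization competition: CIB1-GST (1 uM final) preincubated with compound 15 min at room temperature, then FITC-labeled alphaIIb peptide (100 nM final) added for another 15 min. Polarization read at Ex 480/Em 540.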

Test [7] deals with N-terminal Xaa-Pro-Lys N-methyltransferase 1 (Homo sapiens) (UniProt Q9BV86). Kind of test: Confirmatory qHTS for Inhibitors of N-terminal methyltransferase 1 (NTMT1): MTaseGlo Assay (AID 1645874). Further: potency means the concentration at half of the fitted maximal effect; nearly all actives have a fitted effect of over 65% in size. Summed up: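 qHTS format: NTMT1 125 nM, SAM 100 uM, peptide SPKRIA 1 uM final; 15 min compound preincubation, 30 min reaction at room temperature. MTase-Glo luminescence.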
Test [8] addresses Catechol O-methyltransferase (Homo sapiens) (UniProt P21964). The test is described as follows: Confirmatory Screen for Target Class Profiling of Small Molecule Inhibitors of Methyltransferases (AID 1745852; calls by dose curve; further: potency means the concentration at half of the fitted maximal effect). The conditions noted are these: MTase-Glo luminescence, SAH detection, recombinant enzyme; measured here: COMT max response; stronger effect = lower value.
In test [9] the target is Guanidinoacetate N-methyltransferase (Homo sapiens) (UniProt Q14353). The test is described as above. The conditions noted are these: activity change, negative = inhibition: at 57.3 µM (top of the series) unless noted.
Test [10] addresses Nicotinamide N-methyltransferase (Homo sapiens) (UniProt P40261). The description is as above. The conditions noted are these: MTase-Glo luminescence, SAH detection, recombinant enzyme; measured here: NNMT max response; stronger effect = lower value.
The target of test [11] is Phenylethanolamine N-methyltransferase (Homo sapiens) (UniProt P11086). The description is as above. The conditions noted are these: MTase-Glo luminescence, SAH detection, recombinant enzyme; measured here: PNMT max response; stronger effect = lower value.
Test [12] in a line: qHTS to identify inhibitors of the type 1 interferon - major histocompatibility complex class I in skeletal muscle: primary screen against the NCATS Mechanism Interrogation Plate v5.0 (MIPE) Libary (AID 1347411). Further: nearly all actives have a fitted effect of over 65% in size. Further: potency means the concentration at half of the fitted maximal effect.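 On activity change, negative = inhibition: plate controls were vehicle for no effect and reference inhibitor for full effect.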 In outline:
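Immortalized human myoblasts (C25cl48) with HiBit knocked into endogenous HLA-B*08:01 were stimulated with 4 ng/ml IFN-beta and given compounds in 11-point 1:3 titration from 46 uM. After 24 h at 37 C, lytic HiBiT luminescence was read.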

The nature of test [13]: qHTS drug screen for cell cycle checkpoint inhibitors in PARPi-resistant BRCA-mutant ovarian cancer cell lines. (AID 1963452; calls by dose curve; further: potency means the concentration at half of the fitted maximal effect). The conditions noted are these: PEO1/OlaR viability, CellTiter-Glo luminescence, 96 h; for Z-AUC: stronger effect = lower value. Summed up: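 PEO1, PEO4 and PEO1/OlaR ovarian cancer cells, 600 per well, exposed 96 h at 37C to a dilution series. Viability read by CellTiter-Glo luminescence, normalized to DMSO and empty wells; activity summarized as Z-AUC.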

In test [14] the target is Phospholipid hydroperoxide glutathione peroxidase GPX4 (Homo sapiens) (UniProt P36969). Kind of test: Primary qHTS Assay for Inhibitors of Recombinant Selenoprotein Glutathione Peroxidase 4 (GPX4) (AID 1845192). The conditions noted are these: outcome: dose series up to 50 µM unless noted. Summed up: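 GR-coupled readout: 100 nM GR, 1 mM GSH, 0.5 mM NADPH; NADPH fluorescence (ex 340/em 450 nm) read at t=0 and after 15 min RT. GPX4 200 nM, preincubated 30 min with compound; substrate 0.5 mM CHP.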

The mark [15] stands for this setting: measured here: PEO1 parental Z-AUC.

The structures appear in SMILES notation. Records with an inconclusive call do not appear. Active and inactive are the calls of the source. Unless noted, the call rests on the fitted dose curve; in most records, active means well fitted curve in the direction sought with a large enough effect; inconclusive means small, poorly fitted or top-dose-only effect, or another doubt; inactive means no such curve, though single readings can be large; an effect the other way counts as inactive or inconclusive.

Chain of Glutathione peroxidase 1 (Homo sapiens) (P07203 whole entry, looked up): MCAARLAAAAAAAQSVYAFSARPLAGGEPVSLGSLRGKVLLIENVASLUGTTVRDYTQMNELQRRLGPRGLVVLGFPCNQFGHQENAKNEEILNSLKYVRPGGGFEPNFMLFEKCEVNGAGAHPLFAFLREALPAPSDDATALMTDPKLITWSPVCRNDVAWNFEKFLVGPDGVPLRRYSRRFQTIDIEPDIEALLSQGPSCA
Chain of Phenylethanolamine N-methyltransferase (Homo sapiens) (P11086 whole entry, looked up): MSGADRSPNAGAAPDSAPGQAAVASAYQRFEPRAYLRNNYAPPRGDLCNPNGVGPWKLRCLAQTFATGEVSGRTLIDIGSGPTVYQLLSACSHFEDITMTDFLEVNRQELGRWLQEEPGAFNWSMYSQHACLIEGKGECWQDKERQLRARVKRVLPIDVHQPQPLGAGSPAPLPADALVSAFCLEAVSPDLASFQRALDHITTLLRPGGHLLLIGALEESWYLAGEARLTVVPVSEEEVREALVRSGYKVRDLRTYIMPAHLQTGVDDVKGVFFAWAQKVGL
Chain of Calcium and integrin-binding protein 1 (Homo sapiens) (Q99828 whole entry, looked up): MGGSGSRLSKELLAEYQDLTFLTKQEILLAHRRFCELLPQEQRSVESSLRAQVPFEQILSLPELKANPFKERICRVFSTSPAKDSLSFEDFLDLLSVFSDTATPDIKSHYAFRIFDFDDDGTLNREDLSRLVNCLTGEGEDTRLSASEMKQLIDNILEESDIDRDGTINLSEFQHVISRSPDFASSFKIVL
Chain of N-terminal Xaa-Pro-Lys N-methyltransferase 1 (Homo sapiens) (Q9BV86 whole entry, looked up): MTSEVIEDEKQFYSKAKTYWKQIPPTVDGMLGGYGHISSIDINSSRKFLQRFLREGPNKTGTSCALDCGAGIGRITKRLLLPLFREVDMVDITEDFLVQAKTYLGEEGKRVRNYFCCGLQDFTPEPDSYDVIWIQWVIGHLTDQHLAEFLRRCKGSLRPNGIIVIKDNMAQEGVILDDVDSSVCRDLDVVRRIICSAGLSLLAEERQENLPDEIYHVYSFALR
Chain of Phospholipid hydroperoxide glutathione peroxidase GPX4 (Homo sapiens) (P36969 whole entry, looked up): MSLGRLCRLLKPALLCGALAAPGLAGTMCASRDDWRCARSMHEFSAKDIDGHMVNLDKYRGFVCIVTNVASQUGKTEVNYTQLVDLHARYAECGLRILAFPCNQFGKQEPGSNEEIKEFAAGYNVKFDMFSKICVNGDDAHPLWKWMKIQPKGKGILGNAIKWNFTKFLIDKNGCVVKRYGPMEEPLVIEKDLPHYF
Chain of Catechol O-methyltransferase (Homo sapiens) (P21964 whole entry, looked up): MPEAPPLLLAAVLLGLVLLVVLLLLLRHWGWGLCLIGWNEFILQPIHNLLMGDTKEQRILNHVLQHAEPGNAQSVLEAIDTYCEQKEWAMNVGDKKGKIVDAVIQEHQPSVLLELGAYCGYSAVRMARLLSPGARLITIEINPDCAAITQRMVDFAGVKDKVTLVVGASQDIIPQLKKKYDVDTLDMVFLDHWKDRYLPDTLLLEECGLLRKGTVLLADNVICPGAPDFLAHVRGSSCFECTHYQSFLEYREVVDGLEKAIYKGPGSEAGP
Chain of Nicotinamide N-methyltransferase (Homo sapiens) (P40261 whole entry, looked up): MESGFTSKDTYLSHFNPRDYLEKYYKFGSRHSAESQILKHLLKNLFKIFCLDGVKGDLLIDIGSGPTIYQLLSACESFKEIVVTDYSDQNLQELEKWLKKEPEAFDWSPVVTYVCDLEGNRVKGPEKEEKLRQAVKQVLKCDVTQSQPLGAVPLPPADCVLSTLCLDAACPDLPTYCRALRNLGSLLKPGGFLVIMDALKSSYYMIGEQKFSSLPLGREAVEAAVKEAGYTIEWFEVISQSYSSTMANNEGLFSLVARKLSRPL

As to `CN1CCCN(C(=O)c2cccc(-c3ccc(/C=C4\C(=O)Nc5ccc(Cl)cc54)o3)c2)CC1`, the Potency is 8.2 µM (active) in test [1], 0.231 µM (active) in test [2] and 0.231 µM (active) in [3].
With `COc1cc2c(cc1OC)/C(=C/c1ccc(O)cc1)C(=O)N2`, the Potency entry in [1], in test [4] and in test [5] was “inactive” throughout.
Turning to `C=C(C)[C@@H]1CCC2=CC(=O)C[C@@H](C)[C@]2(C)C1`, the Potency result in [1], in test [4], in test [2], in test [3] and in [5] was “inactive” in each case.
As for `CN(Cc1nccs1)c1ncnc2ccc(-c3ccc4c(c3)OCO4)cc12`, the Potency entry in test [1] and in test [5] was “inactive” in each case. In addition, the outcome in test [6] is “inactive”. The Potency in [7] was 11.5 µM (active); in test [9] it was 24.1 µM (active). Moreover, the activity is -82.4% in test [8], -71.7% in test [10] and -84.4% in test [11].
In the case of `COCc1c(-c2ccc(NC(=O)Nc3cc(C(F)(F)F)ccc3F)c(F)c2)c2c(N)ncnn2c1CN1CCOCC1`, the Potency is 16.4 µM (active) in test [1], 3.3 µM (active) in test [12] and 3.47 µM (active) in [13]. The Potency result in test [5] is “inactive”. The Z-AUC in test [13] (setting [15]) is -1.33; in test [13] (measured here: PEO4 Z-AUC), -1.61.
In the case of `CNC(=O)c1c(C)oc2cc(Oc3ncnc4cc(OC)c(OC)cc34)ccc12`, the Potency entry in test [1], in [12], in test [3], in test [5] and in [14] was “inactive” throughout. In addition, the Z-AUC was -0.474 (inactive) in test [13], -0.16 in test [13] (setting [15]) and -0.205 in test [13] (measured here: PEO4 Z-AUC).
In the case of `N#Cc1cccc(CN2CCC(N(Cc3cccnc3)C(=O)Nc3ccccc3-c3ccccc3)CC2)c1`, the Potency result in test [1], in [4] and in test [5] was “inactive” throughout.
